EWS-Fli block: EWS/Fli-driven NR0B1 reporter inhibitors, primary screen, A673 cells, NR0B1 luciferase, luminescence, MLPCN library | viability-normalised | inhibition, % at 12.6 µM | 0.67% of 350,000 active | AID 651661, 2012;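 active = mean inhibition of at least 50% after viability correction, with every replicate also passing that limit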;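 note: firefly luciferase signal divided by Alamar Blue viability fluorescence both relative to DMSO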
PAX8 reporter: inhibitors of PAX8-driven TPO luciferase reporter, primary screen, RMG-I cells, single concentration. inhibition, % at 12.6 µM. 1.2% of 360,000 active. SteadyGlo, 24 h. AID 652154, 2013;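 active = mean replicate inhibition at least 60% with every replicate also reaching 60%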;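 note: luciferase light reporting Pax8 driven TPO promoter activity; plate controls were median of neutral control wells for no effect and mitoxantrone controls for full effect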
GSIS activator: GLuc luminescence reporter in INS-1E cells, primary screen for activators of glucose-dependent secretion of insulin | INS-1E GLuc reporter insulin secretion, 2-3 h | activation, % at 16.6 µM | 0.61% of 370,000 active;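 active = lowest replicate activation of at least 40%, so every replicate reaches that level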;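 note: 0% = median of neutral control wells and 100% = median of IBMX positive control wells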
HIV Env fusion: inhibitors of HIV-1 Env-driven cell-cell fusion, primary screen, HeLa-JRFL effector, CEM21 target cells, luciferase; 1.1% of 360,000 active; AID 651610, 2012; inhibition, % at 12.3 µM;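 active = mean replicate inhibition score of at least 50 and every replicate individually at or above 50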;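 note: 0% = plate neutral controls and 100% = maraviroc near 300 nM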
F508del corr: F508del CFTR correction, initial screen, CFBE line, single point. CFBE cells, YFP halide quenching; stimulated with forskolin plus potentiator P3; % fluorescence drop versus neutral controls. activity (quench increase), % at 7.58 µM. 0.36% of 350,000 active. AID 720511, 2013;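 active = mean added fluorescence quench of at least 8% versus neutral control, with both replicates also reaching 8%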;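 note: cells transiently co-express mutant CFTR-F508del with the halide-sensitive YFP; corrector assay measuring rescue of mutant channel to the surface after 24 h compound exposure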
PGC1a acetyl inh: inhibitors of PGC1a acetylation signal, primary screen, cell-based, U2OS, AlphaScreen, inhibitor mode | AlphaScreen anti-acetyl-lysine; with virally co-expressed GCN5 acetyltransferase | inhibition, % at 15.6 µM | 0.17% of 350,000 active | AID 651687, 2012;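 active = every replicate shows inhibition of at least 40%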;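 note: 0% = neutral control wells and 100% = positive control wells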
* marks the source's active call; other numbers are inactive results; i = inactive; ? = inconclusive; . = no result given; [ ] = remark or other dose. This is a sample that favours compounds with a hit; in the whole collection about 2.7% have one here.

SMILES	EWS-Fli block	PAX8 reporter	GSIS activator	HIV Env fusion	F508del corr	PGC1a acetyl inh
C[C@@H]1CN([C@@H](C)CO)C(=O)c2cc(C#CCN(C)C)cnc2O[C@H]1CN(C)C	-7	.	26	-6[16.7 µM]	0	0
COc1ccc(CN(C)C[C@@H]2OCCCC[C@H](C)Oc3ccc(NC(=O)Nc4ccc(C(F)(F)F)cc4)cc3C(=O)N([C@@H](C)CO)C[C@@H]2C)cc1	83*	-26	24	76*[16.7 µM]	8	1
COc1cccc(C#Cc2ccc([C@H]3[C@@H](C#N)N(C(=O)c4ccccn4)[C@@H]3CO)cc2)c1	-39	76*	-10	.	3	-10
N#C[C@H]1[C@@H](c2ccc(C#CCC3CCCC3)cc2)[C@@H](CO)N1C(=O)c1ccccn1	23	74*	-6	-4[16.7 µM]	0	0
COC(=O)C1=C(C)N(C)C(=NCc2ccc(OC)cc2)NC1c1ccc(C(F)(F)F)cc1 (stereo not given)	0	2	.	55*	2	.
Cc1ccc(Cn2ncc3c(N4CCN(Cc5ccc(Cl)cc5)CC4)ncnc32)cc1	.	.	.	96*	.	0
Cc1nc(N/N=C/c2ccccn2)sc1C	?	73*	3	107*	.	.
CO[C@@H]1CN(C)C(=O)c2ccc(NC(=O)C3CC3)cc2OC[C@H](C)N(C(=O)Cc2ccccn2)C[C@@H]1C	1	-6	-2	.	1	4
CCOC(=O)c1c(C)oc2ccc(O)c(CN(C)C)c12	.	.	.	.	.	-4
Cc1noc(C)c1S(=O)(=O)N(C)C[C@H]1OCCCC[C@H](C)Oc2ccc(NC(=O)Nc3ccc(C(F)(F)F)cc3)cc2C(=O)N([C@@H](C)CO)C[C@@H]1C	3	.	7	66*[16.7 µM]	2	-7
Cc1noc(C)c1NC(=O)Nc1ccc2c(c1)CC(=O)N([C@H](C)CO)C[C@@H](C)[C@@H](CN(C)S(=O)(=O)c1cccs1)O2	-2	-31	1	-3[16.7 µM]	2	0
COc1ccc(NC(=O)Nc2ccc3c(c2)CC(=O)N([C@@H](C)CO)C[C@H](C)[C@@H](CN(C)Cc2ccc(Oc4ccccc4)cc2)O3)cc1	-9	23	-5	-8[16.7 µM]	3	1
C[C@@H]1CCCCO[C@@H](CN(C)C(=O)Nc2cccc3ccccc23)[C@H](C)CN([C@@H](C)CO)C(=O)c2cc(NS(C)(=O)=O)ccc2O1	1	24	-3	21[16.7 µM]	2	8
O=C(CN1C(=O)c2ccccc2S1(=O)=O)c1ccccc1Cl	82*	90*	2	83*	0	.
CCOC(=O)N1CCN(S(=O)(=O)c2ccc(C(=O)NNc3nc4c(C)cccc4s3)cc2)CC1	29	81*	.	60*	5	-4
O=C(O)CN1C(=O)C=CC1=O	-5	-6	31	i	-1	.
Cc1ccc(C(=O)NC2CCCCCCC2)c(Cl)c1	56*	6	0	-22	1	-22
Cc1ccc(-c2nc(CSCC(=O)Nc3cc(C)on3)c(C)o2)cc1	35	12	.	8	8.4*	3
CCOc1ccc(CCNC(=O)CCNC(=O)c2ccco2)cc1OCC	.	-3	92*	13	0	1
O=C(NC12CC3CC(CC(C3)C1)C2)c1ccc([N+](=O)[O-])o1	17	98*	-34	-22	-8	.
Cc1noc(C)c1NC(=O)Nc1cccc2c1O[C@@H](CN(C)Cc1ccc(-c3ccccc3)cc1)[C@@H](C)CN([C@@H](C)CO)C2=O	10	0	-20	.	-1	4
CCS(=O)(=O)NCC[C@H]1CC[C@H](NS(=O)(=O)c2cccc(Cl)c2)[C@@H](CO)O1	12	-1	-5	-6[16.7 µM]	-4	4
C[C@H](CO)N1C[C@H](C)[C@@H](CN(C)C(=O)Nc2ccc3c(c2)OCO3)Oc2cc(C#Cc3ccncc3)ccc2S1(=O)=O	49	100*	-17	.	2	6
C[C@H](O)[C@@H]1C(=O)N2CCc3c([nH]c4cccc(-c5ccccc5)c34)[C@@H]2C[C@@H]1N(C)C(=O)NC1CCCCC1	43	?	-8	61*	1	.
O=S(=O)(c1ccccc1Cl)N1CCCC1c1nc(-c2ccc(Cl)cc2)no1 (stereo not given)	.	18	.	82*	.	-5
SMILES	EWS-Fli block	PAX8 reporter	GSIS activator	HIV Env fusion	F508del corr	PGC1a acetyl inh
COc1ccccc1CNC(=O)CCS(=O)(=O)Cc1ccc(C)cc1	.	-3	88*	-4	1	-7
CNC[C@H]1Oc2ccc(NC(=O)NC(C)C)cc2CC(=O)N(C)C[C@H]1C	.	.	19	.	.	.
CCCCCC(O)(c1ccc(OCC)cc1)C(CN1CCOCC1)c1ccccc1 (stereo not given)	-11	25	-32	59*	-1	-13
CO[C@@H]1CN(C)C(=O)c2ccc(NC(=O)C3CC3)cc2OC[C@@H](C)N(C(C)=O)C[C@H]1C	.	.	1	.	-1	.
Cc1noc(/C=C/N(C)C)c1S(=O)(=O)N1CCCC(C(=O)NC2CCCCC2)C1 (stereo not given)	-8	12	.	.	4	-13
C[C@@H]1CN([C@@H](C)CO)C(=O)Cc2cc(NC(=O)Cc3cn(C)c4ccccc34)ccc2O[C@H]1CN(C)C(=O)Nc1cccc2ccccc12	6	.	1	-6[16.7 µM]	-4	-9
C=CCn1c(O)c(C2=c3ccccc3=NC2=O)c2ccccc21	47	-18	-8	-28	-15	.
Cc1nn(C)c(C)c1N1C(=O)c2cccc3c(N)ccc(c23)C1=O	.	-16	-2	-12	.	5
Cc1ccccc1S(=O)(=O)N1CC(=O)N2[C@H](CO)[C@H](c3ccc(C#CCC4CCCC4)cc3)[C@@H]2C1	8	-19	-19	.	-1	-6

Source: PubChem
